The source of these data is PubChem BioAssay (Tox21).

Assay [1] in a line: qHTS assay to identify small molecule antagonists of the androgen receptor (AR) signaling pathway using the MDA cell line in the presence of 0.5 nM R1881 - cell viability counter screen (AID 1259242). Further: nearly all actives have a fitted effect of over 45% in size. Further: potency means the concentration at half of the fitted maximal effect. In outline:
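Live-cell protease fluorescence, CellTiter-Fluor, 30 min at 37C. Cells: MDA-kb2, 3,000/well, preincubated 5 hr. Compounds plus 0.5 nM R1881 final, 16 hr, 37C, 0% CO2.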
For orientation: Quantitative high-throughput screening tests each substance at several concentrations.

Assay [2] addresses Androgen receptor (Homo sapiens) (UniProt P10275). Kind of assay: qHTS assay to identify small molecule antagonists of the androgen receptor (AR) signaling pathway using the MDA cell line in the presence of 0.5 nM R1881 (AID 1259243). Further: nearly all actives have a fitted effect of over 50% in size. Further: potency means the concentration at half of the fitted maximal effect. Put shortly:
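MDA-kb2, MMTV-luc (AR/GR elements); 3,000 cells/well; cpd + 0.5 nM R1881 final; 16 hr 37C, 0% CO2; ONE-Glo 30 min RT; luminescence.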

Assay [3] has as its target Estrogen receptor (Homo sapiens) (UniProt P03372). Briefly: qHTS assay to identify small molecule antagonists of the estrogen receptor alpha (ER-alpha) signaling pathway using the BG1 cell line in the presence of 0.1 nM 17-beta-estradiol (AID 1259244). Further: nearly all actives have a fitted effect of over 50% in size. Further: potency means the concentration at half of the fitted maximal effect. Put shortly: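 Luminescence after ONE-Glo (30 min, room temperature) measured ERE-luciferase activity in VM7Luc4E2 cells treated 22 h with compound and 0.1 nM final 17beta-estradiol as stimulator.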

Assay [4] can be described thus: qHTS assay to identify small molecule HDAC inhibitors (AID 1259364). Further: potency means the concentration at half of the fitted maximal effect.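 Further: wild-type HCT-116 cells with endogenous class I/II HDAC activity; nearly all actives have a fitted effect of over 45% in size.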 On activity change, negative = inhibition: top concentration of the series differs between compounds. In outline:
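HCT-116 (wild type), 1,500 cells/well, overnight; compound 2 hr 37C 5% CO2; HDAC-Glo I/II reagent 30 min RT; luminescence readout.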

Assay [5] in a line: qHTS assay to identify small molecule HDAC inhibitors - cell viability counter screen (AID 1259365). Further: series mostly up to about 92 µM; nearly all actives have a fitted effect of over 50% in size. Put shortly: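 HCT-116 wild-type, overnight attachment; 2hr drug exposure, 37C; CellTiter-Glo luminescent ATP readout after 30min RT.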
The nature of assay [6]: qHTS assay to identify small molecule agonists of the sonic hedgehog signaling (Shh) pathway - cell viability counter screen (AID 1259366). Further: nearly all actives have a fitted effect of over 50% in size. Further: potency means the concentration at half of the fitted maximal effect. In outline:
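Compounds in DMSO were pin-transferred onto 3T3 Gli1-Luc cells that had settled 4hr; plates then stood 24hr at 37C and 5% CO2. One hour before the end, CellTiter-Fluor was added and fluorescence recorded.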

Assay [7] can be described thus: qHTS assay to identify small molecule agonists of the sonic hedgehog signaling (Shh) pathway (AID 1259368; calls by dose curve;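 further: NIH/3T3-derived 3T3Gli1-Luc cells carrying a stable Gli1-driven firefly luciferase reporter; series mostly up to about 92 µM; nearly all actives have a fitted effect of over 15% in size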). Put shortly:
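Read-out: firefly luciferase luminescence from a Gli1 response element reporter stably integrated in NIH/3T3-derived 3T3Gli1-Luc cells, measured 30 min at room temperature after reagent addition. Compound exposure lasted 24 hr at 37 C, 5% CO2.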

Assay [8] is described as follows: qHTS assay to identify small molecule antagonists of the sonic hedgehog signaling (Shh) pathway (AID 1259369; calls by dose curve; further: nearly all actives have a fitted effect of over 45% in size; further: potency means the concentration at half of the fitted maximal effect). Put shortly:
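Luminescence readout: firefly Luc under Gli1 response element in 3T3Gli1-Luc cells (NIH/3T3 clone). Antagonist mode, stimulation by conditioned medium; compound exposure 24hr at 37 C, 5% CO2.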

The nature of assay [9]: qHTS assay to identify small molecule agonists of the androgen receptor (AR) signaling pathway in the presence of an antagonist - cell viability counter screen (AID 1259379). Further: nearly all actives have a fitted effect of over 25% in size. Further: potency means the concentration at half of the fitted maximal effect.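 On activity change, negative = cytotoxicity: MDA-kb2 human breast cancer cells carrying an MMTV luciferase reporter; series mostly up to about 92 µM.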 In outline:
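Viability counter screen: CellTiter-Fluor fluorescence, measured in the same wells as the luciferase read-out. MDA-kb2 cells, 3,000/well, with nilutamide at 3.0uM final and compounds at 15 concentrations, 16 hr at 37C, 0% CO2.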

Assay [10] is described as follows: qHTS assay to identify small molecule agonists of the estrogen receptor beta (ER-beta) signaling pathway - cell viability counter screen (AID 1259380). Further: nearly all actives have a fitted effect of over 30% in size. Further: potency means the concentration at half of the fitted maximal effect. In outline: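 Luminescence read-out (CellTiter-Glo, 30 min, room temp) taken in the same wells as the beta-lactamase reporter assay; ER-beta-UAS-bla HEK293T cells exposed to DMSO-dissolved compounds for 16 hr at 37C in 2% charcoal-stripped FBS medium.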

Assay [11] can be described thus: qHTS assay to identify small molecule antagonists of the estrogen receptor beta (ER-beta) signaling pathway - cell viability counter screen (AID 1259382). Further: nearly all actives have a fitted effect of over 55% in size. Further: potency means the concentration at half of the fitted maximal effect.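 On activity change, negative = cytotoxicity: HEK293T cells carrying ER-beta-UAS-bla reporter stimulated with estradiol; series mostly up to about 92 µM.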 Put shortly: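 Luminescent ATP read-out (CellTiter-Glo, 30 min, RT) taken in the same wells as the bla reporter assay. HEK293T ER-beta-UAS-bla cells in 2% charcoal-stripped FBS were exposed to compounds with 1nM E2 for 16 hr at 37C.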

Assay [12] concerns the target Estrogen receptor (Homo sapiens) (UniProt P03372). Briefly: qHTS assay to identify small molecule agonists of the estrogen receptor alpha (ER-alpha) signaling pathway in the presence of an antagonist (AID 1259383; calls by dose curve; further: top concentration of the series differs between compounds; nearly all actives have a fitted effect of over 15% in size). In outline: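 Luciferase luminescence (ONE-Glo, 30min at room temperature) measured in VM7Luc4E2 cells after 22hr compound exposure at 15 concentrations, with 10.0nM ICI-182,780 final present; cells express endogenous ER-alpha and carry four EREs upstream of luciferase.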

Assay [13] can be described thus: qHTS assay to identify small molecule agonists or antagonists of the thyroid stimulating hormone receptor (TSHR) signaling pathway - wild type cell line counter screen (AID 1259384; calls by dose curve). In outline:
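Counter screen in untransfected Hek293: compounds (15-point titration, triplicate) plus phosphodiesterase inhibitor Ro20-1724 added after 18 h plating; 30 min RT. Intracellular cAMP via competitive d2/cryptate immunoassay, 1 h incubation.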

Assay [14] has as its target Thyrotropin receptor (Homo sapiens) (UniProt P16473). Briefly: qHTS assay to identify small molecule antagonists of the thyroid stimulating hormone receptor (TSHR) signaling pathway (AID 1259385; calls by dose curve; further: nearly all actives have a fitted effect of over 20% in size). Put shortly:
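Antagonist mode: compound-treated TSHR-expressing HEK293 cells were stimulated with 1.5 ng/mL TSH (final) in presence of Ro20-1724 for 30 min at RT. HTRF cAMP detection after 1 h; each compound tested at 15 concentrations, triplicate.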

Assay [15] deals with Androgen receptor (Homo sapiens) (UniProt P10275). Briefly: qHTS assay to identify small molecule agonists of the androgen receptor (AR) signaling pathway in the presence of an antagonist (AID 1259381; calls by dose curve; further: nearly all actives have a fitted effect of over 15% in size). Put shortly:
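Luciferase read-out (ONE-Glo, 30min room temperature) in MDA-kb2 MMTV-reporter cells; agonist mode run in presence of AR antagonist nilutamide, 3.0uM final. Compounds tested as 15-point series, 16hr exposure at 37C, 0% CO2.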

Assay [16] is described as follows: qHTS assay to identify small molecule agonists of the estrogen receptor alpha (ER-alpha) signaling pathway in the presence of an antagonist - cell viability counter screen (AID 1259386). Further: nearly all actives have a fitted effect of over 30% in size. Further: potency means the concentration at half of the fitted maximal effect. On activity change, negative = cytotoxicity: series mostly up to about 92 µM. Put shortly: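 Read-out: CellTiter-Fluor fluorescence after 1hr reagent incubation, measured in the same wells as the luciferase readout. VM7Luc4E2 cells were exposed to 15 compound concentrations with 10.0nM ICI-182,780 for 22hr at 37C.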

Assay [17] addresses Estrogen receptor beta (Homo sapiens) (UniProt Q92731). Kind of assay: qHTS assay to identify small molecule agonists of the estrogen receptor beta (ER-beta) signaling pathway (AID 1259377; active means well fitted activation curve with a large enough effect in the signal ratio in the repeat runs, not every such curve was filed as active; the % refers to the signal ratio). Put shortly: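 qHTS in ER-beta-UAS-bla HEK293T cells: 6 hr settling, then 16 hr compound at 37C, then LiveBLAzer substrate 2 h at RT before fluorescence reading.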
Assay [18] has the same target. Briefly: qHTS assay to identify small molecule antagonists of the estrogen receptor beta (ER-beta) signaling pathway (AID 1259378; active means well fitted inhibition curve with a large enough effect in the signal ratio in the repeat runs, not every such curve was filed as active; the % refers to the signal ratio). In outline:
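Antagonist mode: compounds added to beta-lactamase reporter HEK293T ER-beta-UAS cells stimulated with E2 (1nM final), 16 hr at 37C. LiveBLAzer B/G FRET substrate, 2 hours room temperature, fluorescence read-out.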

Assay [19] in a line: qHTS assay to identify small molecule antagonists of the sonic hedgehog signaling (Shh) pathway - cell viability counter screen (AID 1259367). Further: nearly all actives have a fitted effect of over 55% in size. Further: potency means the concentration at half of the fitted maximal effect. Put shortly: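 Viability was read by CellTiter-Fluor fluorescence in the same wells, reagent added 23 hr into compound treatment and incubated 1 hr at 37C. The 3T3 Gli1-Luc reporter cells (2,000/well) received conditioned medium after compound and ran 24 hr.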

Values without a mark were called inactive. Records with an inconclusive call do not appear. Calls of active or inactive are those of the source. Unless noted, the call rests on the fitted dose curve; in most records, active means well fitted curve in the direction sought with a large enough effect in the repeat runs; inconclusive means weak or mixed curves; inactive means no such curve, though single readings can be large; an effect the other way counts as inactive or inconclusive.
On the % scale 0 is the no-effect control and ±100 the full control effect.

Sequence of Androgen receptor (Homo sapiens) (P10275 whole entry, looked up): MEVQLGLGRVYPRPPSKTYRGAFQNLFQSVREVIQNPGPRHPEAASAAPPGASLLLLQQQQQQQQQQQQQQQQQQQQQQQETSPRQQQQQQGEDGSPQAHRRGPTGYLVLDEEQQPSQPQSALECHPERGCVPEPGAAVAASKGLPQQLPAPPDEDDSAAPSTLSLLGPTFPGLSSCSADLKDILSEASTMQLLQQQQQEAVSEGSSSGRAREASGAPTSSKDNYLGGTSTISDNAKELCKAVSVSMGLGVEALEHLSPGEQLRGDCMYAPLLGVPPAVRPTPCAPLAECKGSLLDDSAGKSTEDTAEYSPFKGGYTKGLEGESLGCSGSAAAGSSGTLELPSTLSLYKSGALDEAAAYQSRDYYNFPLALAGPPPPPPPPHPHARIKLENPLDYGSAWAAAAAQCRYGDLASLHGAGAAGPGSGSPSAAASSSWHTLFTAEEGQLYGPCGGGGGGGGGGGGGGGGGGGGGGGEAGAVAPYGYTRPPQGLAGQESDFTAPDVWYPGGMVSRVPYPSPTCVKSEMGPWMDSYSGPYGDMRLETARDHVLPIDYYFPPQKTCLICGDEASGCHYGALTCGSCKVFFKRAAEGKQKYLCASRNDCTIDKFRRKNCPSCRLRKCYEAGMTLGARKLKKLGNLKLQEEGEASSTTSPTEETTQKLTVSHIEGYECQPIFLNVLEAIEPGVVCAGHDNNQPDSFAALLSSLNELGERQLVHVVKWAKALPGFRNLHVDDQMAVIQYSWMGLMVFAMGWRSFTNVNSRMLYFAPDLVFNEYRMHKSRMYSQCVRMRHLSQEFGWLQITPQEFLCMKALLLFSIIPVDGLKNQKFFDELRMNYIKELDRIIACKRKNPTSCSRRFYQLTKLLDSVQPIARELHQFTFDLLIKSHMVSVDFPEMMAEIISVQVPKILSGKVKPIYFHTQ
Sequence of Estrogen receptor (Homo sapiens) (P03372 whole entry, looked up): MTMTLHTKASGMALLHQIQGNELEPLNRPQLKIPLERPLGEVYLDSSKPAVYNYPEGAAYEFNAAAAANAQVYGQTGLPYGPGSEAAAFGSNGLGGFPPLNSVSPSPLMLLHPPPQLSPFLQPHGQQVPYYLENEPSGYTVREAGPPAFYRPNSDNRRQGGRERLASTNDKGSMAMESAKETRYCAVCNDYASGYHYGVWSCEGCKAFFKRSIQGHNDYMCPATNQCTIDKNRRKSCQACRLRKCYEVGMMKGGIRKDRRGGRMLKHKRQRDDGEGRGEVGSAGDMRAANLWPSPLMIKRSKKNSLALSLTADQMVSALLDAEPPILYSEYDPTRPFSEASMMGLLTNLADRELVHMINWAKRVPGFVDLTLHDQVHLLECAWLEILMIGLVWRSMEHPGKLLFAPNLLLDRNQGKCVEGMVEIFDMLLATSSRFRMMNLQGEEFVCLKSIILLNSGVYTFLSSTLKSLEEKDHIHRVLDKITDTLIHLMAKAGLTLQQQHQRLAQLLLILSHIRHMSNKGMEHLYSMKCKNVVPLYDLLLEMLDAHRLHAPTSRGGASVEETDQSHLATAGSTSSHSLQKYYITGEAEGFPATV
Sequence of Thyrotropin receptor (Homo sapiens) (P16473 whole entry, looked up): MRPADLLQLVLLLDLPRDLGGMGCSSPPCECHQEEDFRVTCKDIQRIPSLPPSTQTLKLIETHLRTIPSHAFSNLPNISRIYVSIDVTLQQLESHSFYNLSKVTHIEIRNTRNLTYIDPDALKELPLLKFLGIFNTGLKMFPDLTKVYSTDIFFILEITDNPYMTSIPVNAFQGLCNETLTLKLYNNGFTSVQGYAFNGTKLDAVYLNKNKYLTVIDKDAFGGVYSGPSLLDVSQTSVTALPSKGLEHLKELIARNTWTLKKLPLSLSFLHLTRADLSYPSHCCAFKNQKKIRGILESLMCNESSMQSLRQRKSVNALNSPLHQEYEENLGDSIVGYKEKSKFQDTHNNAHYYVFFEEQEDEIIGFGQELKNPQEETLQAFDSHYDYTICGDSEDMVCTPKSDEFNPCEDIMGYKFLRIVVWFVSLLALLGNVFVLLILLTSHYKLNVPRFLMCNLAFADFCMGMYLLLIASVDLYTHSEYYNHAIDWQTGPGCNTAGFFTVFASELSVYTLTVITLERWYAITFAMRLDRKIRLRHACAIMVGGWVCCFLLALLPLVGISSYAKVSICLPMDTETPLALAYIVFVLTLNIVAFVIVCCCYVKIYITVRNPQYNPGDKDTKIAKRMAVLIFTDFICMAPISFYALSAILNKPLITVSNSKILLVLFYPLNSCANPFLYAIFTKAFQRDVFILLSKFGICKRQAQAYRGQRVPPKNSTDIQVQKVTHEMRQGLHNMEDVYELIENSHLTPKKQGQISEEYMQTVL
Sequence of Estrogen receptor beta (Homo sapiens) (Q92731 whole entry, looked up): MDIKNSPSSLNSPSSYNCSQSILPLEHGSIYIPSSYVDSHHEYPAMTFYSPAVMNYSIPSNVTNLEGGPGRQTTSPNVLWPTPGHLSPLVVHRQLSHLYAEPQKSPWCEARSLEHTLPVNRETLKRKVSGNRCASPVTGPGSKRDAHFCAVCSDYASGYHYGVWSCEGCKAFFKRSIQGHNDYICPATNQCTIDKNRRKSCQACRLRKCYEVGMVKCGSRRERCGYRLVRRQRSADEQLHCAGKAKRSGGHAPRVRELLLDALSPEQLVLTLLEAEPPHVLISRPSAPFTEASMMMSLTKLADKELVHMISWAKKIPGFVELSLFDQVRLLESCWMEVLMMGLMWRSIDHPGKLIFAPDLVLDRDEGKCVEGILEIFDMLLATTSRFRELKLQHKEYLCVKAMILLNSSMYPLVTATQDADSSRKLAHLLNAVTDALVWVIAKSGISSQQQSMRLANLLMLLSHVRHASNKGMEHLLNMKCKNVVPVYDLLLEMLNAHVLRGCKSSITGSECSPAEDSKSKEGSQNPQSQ

`O=C(O)c1cccc(Cl)n1`: the Potency result in assay [1], in assay [2], in assay [3], in assay [4], in assay [5] and in [6] was “inactive” throughout. For the same compound, the Potency entry in assay [7], in [9], in assay [10], in [11], in assay [12] and in assay [14] was “inactive” throughout. In addition, the Potency in assay [8] was 30.6 µM (active). Further, the compound was called inactive in [13].

As to `CCCCCCCC(OC)OC`, the Potency result in assay [1], in [2], in [3], in [4], in assay [5] and in assay [6] was “inactive” in each case. Also, the Potency entry in assay [7], in assay [8], in assay [9], in assay [10], in [15] and in [11] was “inactive” throughout. Further, the Potency entry in assay [12], in assay [14] and in [16] was “inactive” throughout. Moreover, the call in assay [13] was inactive.

Regarding `CC(C)=CCCC(C)O` (centres undefined), the Potency entry in assay [1], in assay [2], in assay [3], in [4], in [5] and in assay [6] was “inactive” each time. The Potency result in assay [7], in assay [8], in assay [17], in [18], in [9] and in [10] was “inactive” each time. Also, the Potency entry in assay [11], in assay [12], in assay [14] and in [16] was “inactive” each time. Also, in assay [13], the outcome was inactive.

Turning to `O=S(=O)(O)c1cc(S(=O)(=O)O)c2ccc3c(S(=O)(=O)O)cc(S(=O)(=O)O)c4ccc1c2c43`, the values for the viability change, negative = cytotoxic in assay [1], in assay [6] and in [19] were -1.34% [at 19 µM], 1.66% [at 19 µM] and 0.116% [at 19 µM], respectively. The values for the activity, negative = inhibition in assay [2] and in assay [18] were 1.23% [at 19 µM] and -6.24% [at 19 µM], respectively. The activity change, negative = inhibition in assay [3] was 0.118% [at 19 µM]; in [4] it was 4.2% [at 19 µM]; in assay [8], 2.19% [at 19 µM]; in [14], -2.92% [at 19 µM]. In addition, in [7], the activity change was -2.01% [at 18.9 µM, hits give high values]. The activation in [17] is -3.15% [at 19 µM]; in assay [12], -1.94% [at 19 µM]. Besides, the activity change, negative = cytotoxicity in assay [9] is 1.33% [at 19 µM]; in assay [10], 1.19% [at 19 µM]; in assay [11], 6.71% [at 19 µM]; in [16], -2.62% [at 19 µM]. Also, in assay [13], the cAMP activity change is 5.29% [at 18.9 µM].

Take `CO[Si](CCCNCCNCCN)(OC)OC`: the Potency entry in assay [1], in [2], in [3], in assay [4], in assay [5] and in assay [6] was “inactive” throughout. The Potency result in assay [19], in assay [7], in [8], in assay [9], in [10] and in assay [11] was “inactive” each time. Moreover, the Potency result in assay [12], in assay [14] and in [16] was “inactive” each time. In assay [13], the result was inactive.

For the compound `O=C1C=CC(=O)N1c1ccccc1`, the Potency in [1] was 61.1 µM (active); in assay [2], 30.6 µM (active); in assay [3] it was 61.1 µM (active); in [4] it was 27.3 µM (active); in assay [6] it was 9.69 µM (active); in [19], 12.2 µM (active). The Potency is 6.11 µM (active) in assay [8]; 61.1 µM (active) in [9]; 27.3 µM (active) in [10]; 48.6 µM (active) in assay [11]; 68.6 µM (active) in assay [16]. In addition, the Potency entry in assay [7] and in assay [12] was “inactive” each time.

On to `O=Cc1ccc(F)cc1`, for which the Potency entry in [1], in [2], in assay [3], in assay [4], in [6] and in assay [7] was “inactive” in each case. Also, the Potency entry in assay [8], in assay [9], in [10], in assay [11], in [12] and in assay [14] was “inactive” in each case. Further, the Potency result in assay [16] is “inactive”. For the same compound, the compound was called inactive in assay [13].

As to `C=C(C)CCCC`, the Potency result in assay [1], in [2], in [3], in assay [4], in assay [5] and in assay [6] was “inactive” in each case. Moreover, the Potency entry in assay [19], in [7], in [17], in [18], in [9] and in [10] was “inactive” throughout. The Potency result in [15], in [14] and in assay [16] was “inactive” each time. The compound was called inactive in assay [13].

`CC(=O)OC1CCCCC1`: the Potency entry in [1], in assay [2], in [3], in assay [4], in assay [5] and in assay [6] was “inactive” each time. For the same compound, the Potency result in [19], in [7], in assay [8], in assay [9], in assay [10] and in assay [15] was “inactive” in each case. Also, the Potency result in assay [11], in [12] and in assay [14] was “inactive” each time. Also, the call in assay [13] was inactive.
